According to PubChem BioAssay (NCI):
The panel holds about 83,000 compounds, 20% with a hit somewhere; the sample as a whole holds those more often.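 48-hour exposure, single concentration, 96-well plates; percent growth endpoint where 0 means no net growth. Active: below 10.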 Values without a mark were called inactive. Active and inactive are the calls of the source.

System: MCF7 breast
Experiment: NCI-60 one-dose screen, 48 h (100 = growth as untreated, 0 = no growth, -100 = all killed)
Settings: 10 µM unless noted

| Structure (SMILES) | growth |
| --- | --- |
| O=[N+]([O-])c1cccc(/C=C/c2ccccn2)c1 | 7.24% (active) |
| COc1ccc(-c2nc3ccccn3c2/C=C/C(=O)c2cc(OC)c(OC)c(OC)c2)cc1 | 18.8% |
| COc1ccc(/C(C)=C(\c2ccc(Cl)cc2)c2ccc(OCCN3CCCCC3)cc2)cc1F | 15% |
| CCOc1cccnc1/C=N/NC(N)=S | 28.8% |
| CCCCCCCC/C=C/CCCCCCCC1=NCC[N+]1(CCO)CCO | 66.5% |
| O=C(Nc1ccccc1)c1sc(-c2cccc(C(F)(F)F)c2)cc1O | 74.7% |
| CCN(CC)S(=O)(=O)c1ccc(O)c(NC(=O)c2[nH]c(C)c(C(C)=O)c2CCc2ccc(Cl)cc2)c1 | 43.8% |
| COc1ccc(-c2nnc(SCC(=O)NC3=NN=C(c4ccccc4)CS3)o2)cc1 | 102% |
| N=C(N)c1ccc(-c2ccc(-c3ccc(Cl)cn3)s2)cc1 | -44.4% (active) |
| C[C@@H]1C(=O)N(C[C@H](Cc2ccccc2)N(Cc2ccccc2)Cc2ccccc2)[C@]1(Cc1ccccc1)C(=O)OC(C)(C)C | 50.6% |
| COc1cccc(CCC2CCCN(c3cc(C)nc(N)n3)C2)c1 (centres undefined) | 17.8% |
| Cc1[nH]c(-c2nc3ccccc3[nH]2)c(C)c1C(=O)N1CCOCC1 | 93.3% |
| CN(C)CCCCNc1ccc(NCCCCN(C)C)c2c1C(=O)c1c(O)ccc(O)c1C2=O | -81.6% (active) |
| COc1cc(C(=O)Nc2cc(O)c(CC=C(C)C)c(O)c2)cc2c1O[C@]1(C)CC[C@@H](O)C(C)(C)[C@H]1C2 | 6.62% (active) |
